Source: PubChem
A selection: hits, their analogues and other compounds. The true share with any hit is near 3.5%.
Anthrax LF prot: Bacillus anthracis LF protease inhibitors, primary screen, biochemical, multiplex microsphere, MLPCN library; multiplex microsphere protease cleavage assay; inhibition, % at 10 µM; 360,000 tested, 0.12% active; AID 588501, 2011; also: plate controls were buffer without enzyme for full effect and enzyme alone for no effect
BoNT A protease: BoNT/A light chain protease inhibitors, primary screen, biochemical, flow cytometry, MLPCN library; multiplex microsphere protease substrate cleavage; inhibition, % at 10 µM; 360,000 tested, 0.17% active; AID 588499, 2011; also: plate controls were buffer without enzyme for full effect and enzyme alone for no effect
BoNT-F LC inh: BoNT/F light chain protease inhibitors, primary screen, biochemical, flow cytometry, MLPCN library; Botulinum neurotoxin type F light chain protease (Clostridium botulinum); Multiplex microsphere protease cleavage assay; inhibition, % at 10 µM; 360,000 tested, 0.22% active; in the data active = inhibition above about 35%, passing the limit was not always enough; inconclusive = no clear call, values can overlap the other calls; also: plate controls were buffer without enzyme for full effect and enzyme alone for no effect
Autofluor counter: compound fluorescence in toxin protease inhibitor counterscreen; 360,000 tested, 3.1% active; fluorescence intensity (no concentration beside the values); compound autofluorescence counterscreen, microsphere flow cytometry; hits give high values; AID 624483; in the data active = fluorescence intensity above about 16000; inconclusive = no clear call, values can overlap the other calls
Active calls of the source: *; ? = inconclusive. Rule as the data show it, unless noted: active = inhibition above about 30%; inconclusive = no clear call, values can overlap the other calls; inactive = below that.

SMILES	Anthrax LF prot	BoNT A protease	BoNT-F LC inh	Autofluor counter
Cc1ccccc1S(=O)(=O)Cc1ccc(C(=O)N2CCN(c3ccccc3F)CC2)o1	-1	1	6	5160
COC(=O)c1ccc(Cl)c(NC(=O)CN(c2ccc3c(c2)OCO3)S(C)(=O)=O)c1	-11	4	7	20796*
COc1ccc(F)cc1CN1CCN(CC(=O)Nc2ccccc2C(=O)NC2CC2)CC1	5	1	-1	3841
Cc1ccccc1N1CCN(c2ncnc3scc(-c4cccs4)c23)CC1	-10	2	0	21408*
COc1ccc(S(=O)(=O)N(C)CC(=O)NCCCN2CCOCC2)cc1C	3	0	3	3424
COc1ccc(C2CC=C(C(C)=O)CN2S(=O)(=O)c2ccccc2)cc1 (configuration not stated)	12	0	3	4223
CC(C)C[C@H]1CNC(=O)C(=O)N1C[C@@H]1CCCN1C[C@H](CC(C)C)N1C[C@H](Cc2ccccc2)N(CCc2ccccc2)C(=O)C1=O	-10	0	-3	4166
Cc1ccc(S(=O)(=O)NCCNC(=O)C2CCCNC2=O)cc1 (configuration not stated)	-1	-1	?	4364
Cn1c(CCNC(=O)c2ccccc2)nc2cc(NC(=O)C3CCCCC3)ccc21	-1	3	2	18656*
OC(c1ccc(Cl)cc1)c1ncc(-c2ccccc2Cl)[nH]1 (configuration not stated)	-3	0	-6	3909
CCC(Oc1ccccc1F)C(=O)Nc1ccc2c(c1)n(C)c(=O)n2C (configuration not stated)	-7	2	38*	4019
CCn1c(SCC(=O)Nc2cc(C)on2)nnc1-c1ccc(S(=O)(=O)N2CCCC2)cc1	0	?	-1	20376*
COc1ccc2c(c1)CCc1c(C(=O)N3CCOCC3)noc1-2	-18	12	16	18054*
CCOC(=O)[C@]12CCC=C1N(Cc1ccco1)C(=O)[C@H](CC(=O)NCCCCc1ccccc1)C2	-13	0	-1	4251
COc1cccc(NC(=O)N(CCCN2CCOCC2)C(C)c2cc3cccc(OC)c3o2)c1 (configuration not stated)	-4	0	-1	2656
O=C(NC1CCCC1)c1ccc(CS(=O)(=O)c2cccc(C(F)(F)F)c2)o1	-1	-1	-4	22398*
COc1ccc(Cn2cnc3c([N+](=O)[O-])c(C)c(C)cc32)cc1	-7	-3	-4	25028*
COc1ccccc1CNC(=O)Nc1nc(C(N)Cc2ccc(Cl)cc2)cs1 (configuration not stated)	-3	-1	-19	3726
Cc1[nH]c(=O)[nH]c(=O)c1NC(=O)c1cccs1	-6	2	2	21903*
CC(=O)N1C(=O)NC(c2ccccc2)=C([N+](=O)[O-])C1c1ccccc1 (configuration not stated)	33*	0	-17	3574
COc1ccc(NC(=O)c2noc3c2CCC3)cc1	8	0	0	6488
O=C(Nc1ccccc1C(=O)NCc1ccccc1)c1ccccc1	-3	2	3	22302*
CCn1c(=O)cc(SCC(=O)NCCCN2CCC(C)CC2)c2ccccc21	1	0	-1	2605
C[C@@H]1CN([C@H](C)CO)C(=O)CCCn2nncc2CO[C@H]1CN(C)Cc1cccc(C(=O)O)c1	-2	0	7	3789
COc1ccc(OC)c(NC(=O)C2CCN(Cc3cnn(-c4ccccc4)c3-n3cccc3)CC2)c1	-4	-2	-4	20746*
SMILES	Anthrax LF prot	BoNT A protease	BoNT-F LC inh	Autofluor counter
Cc1cnn(-c2nc(-c3cccs3)cc(C(F)(F)F)n2)c1	0	2	0	23064*
CCOP(=O)(OCC)c1nc(-c2cccc3ccccc23)oc1NCc1ccc(OC)cc1	-4	-2	-11	5422
CCOc1ccccc1CN1CCCC(C(=O)Nc2cccc(-n3cccn3)c2)C1 (configuration not stated)	-2	0	9	5813
CCc1ccc(OCC(=O)Nc2ccc(-c3cc4ccccc4oc3=O)c(OC)c2)cc1	1	0	-6	2529
Cc1ccc(Oc2cc(-n3nc(C)cc3C)ncn2)cc1	-2	?	-1	22017*
COc1cccc2cc(C(=O)Nc3ccc(S(=O)(=O)NCC4CCCO4)cc3)c(=O)oc12 (configuration not stated)	-32	-24	-118	24536*
CC(C)C[C@H]1CNC(=O)C(=O)N1C[C@@H]1CCCN1C[C@H](Cc1ccccc1)N1C[C@H](Cc2ccccc2)N(CCc2ccccc2)C(=O)C1=O	5	0	-8	4958
CCCCC(=O)Nc1cccc(NC(=O)c2ccc(Br)o2)c1	-4	0	-2	16352*
CCOC(=O)N1CCC(NC(=O)C2CCN(C(=O)N3CC(C)Oc4ccccc43)CC2)CC1 (configuration not stated)	0	-1	1	16437*
CS(=O)(=O)c1cc(C(=O)O)cc(NCc2ccccc2)c1Oc1ccccc1	-5	0	0	3639
